PubChem BioAssay (NCATS)
Inconclusive results are not listed. Activity calls are given as the source filed them. Calls come from the whole dose curve; as a rule, active = well fitted activation curve with a large enough effect in the repeat runs; inconclusive = weak or mixed curves; inactive = flat fitted curve, though single readings scatter.

assay: qHTS assay for small molecule agonists of the antioxidant response element (ARE) signaling pathway measured by Nrf2-dependant transcriptional activity (AID 720636); settings: ARE-luc HepG2, Nrf2 luciferase reporter, 16 h; series mostly up to 92.4 µM; activation: at the top concentration; for activation: % of control where 0% means no effect
Text: National Center for Advancing Translational Sciences [NCATS] NIH Chemical Genomics Center [NCGC] U.S. Environmental Protection Agency [EPA] National Institutes of Environmental Health Sciences [NIEHS] National Toxicology Program [NTP] Assay Overview: The antioxidant response element (ARE) signaling pathway plays an important role in the cellular anti-oxidant defense. Exposure to stressors which are exogenous like ionizing radiations, chemicals, U-V light, and endogenous like cell signaling, metabolic processes or inflammation, reactive oxygen species (ROS), can induce oxidative stress in the cells. Oxidative stress has been implicated in the pathogenesis of a variety of diseases ranging from cancer to neurodegeneration. ARE-luc HepG2 cell line (Simmons et al., Current Chemical Genomics, 5:1-12, 2011) has been used for identifying the chemicals that induce oxidative stress. The cell line has an Nrf2-responsive luciferase reporter gene that has been engineered to measure Nrf2-dependant transcriptional activity.
Assay Protocol Summary: For measuring ARE induction; 2,000 ARE-luc HepG2 cells in 5 uL of assay medium containing 1% dialyzed FBS per well were dispensed into white wall/solid bottom 1536-well plates using a Flying Reagent Dispenser (FRD) (Aurora Discovery). The assay plates were incubated for 6 hr at 37 C to allow cell attachment to the well bottom, followed by the transfer of 23 nL compound or DMSO vehicle by a pin tool (Kalypsys). The plates were incubated for 16 hr at 37 C and 5% CO2, followed by the addition of 5 uL of ONE-GloTM luciferase reagent (Promega) into each well using FRD. After 30 min room temperature incubation, plates were read on a ViewLux plate reader (PerkinElmer).
Potency is the fitted concentration of half-maximal effect.

SMILES	activation	Potency
COC(=O)c1ccc(I)cc1S(=O)(=O)NC(=O)Nc1nc(C)nc(OC)n1	0.303% (inactive)	
CN(C)Cc1cc(CN(C)C)c(O)c(CN(C)C)c1	-0.171% (inactive)	
CCSC(=O)N(CC(C)C)CC(C)C	0.436% (inactive)	
Cc1cc(C)c(N)c(Cl)c1	0.256% (inactive)	
CC(=O)OC1CCC(C(C)(C)C)CC1 (stereo not given)	0.833% (inactive)	
Cn1c(=O)[nH]c(=O)n(C2CCC(O)CC2)c1=O (stereo not given)	1.12% (inactive)	
CCCCCCC(O)CCCCCCCCCCC(=O)OC (stereo not given)	0.441% (inactive)	
CC(C)(C)[C@H](O)[C@H](Cc1ccc(Cl)cc1)n1cncn1		inactive
CC(=O)CC(=O)Nc1ccc(C)cc1C	-0.0144% (inactive)	
CC1(C)CC(NCCCCCCNC2CC(C)(C)NC(C)(C)C2)CC(C)(C)N1	0.702% (inactive)	
CC(C)CC(C)(O)C#CC(C)(O)CC(C)C (stereo not given)	-0.201% (inactive)	
C[N+](C)(C)CC(O)CCl (stereo not given)	-0.894% (inactive)	
CCCCCCCCCC[N+](C)(C)Cc1ccccc1	0.33% (inactive)	
Cn1sccc1=O	1.17% (inactive)	
C=C(C)C(=O)OCC(CC)(COC(=O)C(=C)C)COC(=O)C(=C)C	-0.168% (inactive)	
CC[C@H]1O[C@]2(CC[C@@H]1C)C[C@@H]1C[C@@H](C/C=C(\C)C[C@@H](C)/C=C/C=C3CO[C@@H]4[C@H](O)C(C)=C[C@@H](C(=O)O1)[C@]34O)O2	-4.42% (inactive)	
CCCC/C=C\CCCCCCCCCC=O	0.0388% (inactive)	
Cl[Si](Cl)(Cl)c1ccccc1	0.113% (inactive)	
CC(C)C(=O)OCC(C)(C)C(O)C(C)C (stereo not given)	-0.117% (inactive)	
C=CC(=O)OCC[N+](C)(C)C	-0.394% (inactive)	

SMILES	activation	Potency
CCCCC/C=C\C/C=C\CCCCCCCC(=O)OC	-1.48% (inactive)	
CCCCC(CC)COC(=O)c1ccc(C(=O)OCC(CC)CCCC)cc1 (stereo not given)	0.76% (inactive)	
CCCOC(=O)c1ccc(C(=O)OCCC)nc1	-0.285% (inactive)	
COC(=O)C(C)Oc1ccc(Oc2ncc(C(F)(F)F)cc2Cl)cc1 (stereo not given)	0.654% (inactive)	
CCOCCOCCOC(C)=O	-0.0251% (inactive)	
CCCCCCCCCCO		inactive
Cc1ccc(N=Nc2c(O)ccc3ccccc23)c(C)c1		10.9 µM (active)
CN=C(N)NCC1CCOC1 (stereo not given)		inactive
CCCCCCCCCCCCO	1% (inactive)	
O=C(O)CCCCCCCCCCC(=O)O	-0.146% (inactive)	
C=C(C)C(=O)OCCCCCCCCCCCCCCCC	-0.152% (inactive)	
O=C(OCCOCCOC(=O)c1ccccc1)c1ccccc1	0.822% (inactive)	
CCOCCOCCOCC	-0.0911% (inactive)	
CCCCCCCCC(=O)O	0.758% (inactive)	
CCOC(=O)CCCCCCCCC(=O)OCC	0.679% (inactive)	
O=S(c1ccc(Cl)cc1)c1cc(Cl)c(Cl)cc1Cl (stereo not given)	-2.36% (inactive)	
O=C=NCCCCCCN=C=O	-0.335% (inactive)	
CCCCC(CC)COC(C)=O (stereo not given)	0.0778% (inactive)	
CC(=O)CC(=O)Nc1ccccc1C	0.843% (inactive)	
COC(=O)c1cccc(C)c1S(=O)(=O)NC(=O)Nc1nc(OCC(F)(F)F)nc(N(C)C)n1	-1.05% (inactive)	
